ChEMBL document CHEMBL2218924, “A broad activity screen in support of a chemogenomic map for kinase signalling research and drug discovery” (Biochem J, 2013)

Molecular target: T1, Mitogen-activated protein kinase kinase kinase kinase 2 (Homo sapiens) (UniProt Q12851)
T1 sequence (whole entry): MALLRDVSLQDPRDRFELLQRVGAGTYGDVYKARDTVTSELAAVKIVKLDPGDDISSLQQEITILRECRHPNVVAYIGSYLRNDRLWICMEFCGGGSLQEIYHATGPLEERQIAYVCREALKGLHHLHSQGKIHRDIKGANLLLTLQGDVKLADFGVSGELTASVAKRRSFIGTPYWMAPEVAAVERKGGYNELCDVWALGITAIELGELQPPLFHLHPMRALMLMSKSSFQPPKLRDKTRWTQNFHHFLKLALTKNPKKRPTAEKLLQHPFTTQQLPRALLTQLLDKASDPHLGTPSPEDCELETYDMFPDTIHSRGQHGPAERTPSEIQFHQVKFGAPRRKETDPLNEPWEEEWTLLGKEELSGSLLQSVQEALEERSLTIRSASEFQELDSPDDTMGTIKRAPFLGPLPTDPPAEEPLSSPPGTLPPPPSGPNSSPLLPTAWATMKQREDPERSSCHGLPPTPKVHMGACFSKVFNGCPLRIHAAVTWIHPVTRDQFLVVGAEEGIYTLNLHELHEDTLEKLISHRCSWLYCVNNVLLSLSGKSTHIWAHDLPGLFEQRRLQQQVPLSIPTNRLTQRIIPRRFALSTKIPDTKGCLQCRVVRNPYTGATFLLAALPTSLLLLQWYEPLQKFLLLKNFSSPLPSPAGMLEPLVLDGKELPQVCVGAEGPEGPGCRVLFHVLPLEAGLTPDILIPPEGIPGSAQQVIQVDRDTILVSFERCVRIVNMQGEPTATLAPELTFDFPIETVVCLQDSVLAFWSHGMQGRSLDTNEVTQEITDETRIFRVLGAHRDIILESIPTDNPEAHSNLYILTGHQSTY
Details: at 1 µM

In order of rising residual activity:
1. Nc1nc(Nc2ccc(S(N)(=O)=O)cc2)nn1C(=S)Nc1c(F)cccc1F  1%
2. Cn1cc(/C=C2\C(=O)Nc3ccc(S(N)(=O)=O)cc32)c2ccccc21  7%
3. O=C1Nc2cc(Br)ccc2/C1=C1/Nc2ccccc2/C1=N\O  16%
4. Oc1c2ccccc2c2c3c(cccc13)N=N2  16%
5. O=C1Nc2ccccc2/C1=C1/Nc2ccccc2/C1=N\OCCC(O)CO (stereo not given)  20%
6. CC(C)n1cnc2/c(=N/c3cccc(Cl)c3)nc(NCCO)[nH]c21  35%
7. O=C(O)c1ccc2c3c1cccc3c(=O)n1c3ccccc3nc21  38%
8. Nc1cccc(-c2cc3c(Oc4cccc(O)c4)ncnc3[nH]2)c1  42%
9. Ic1cccc(CSc2nnc(-c3ccncc3)o2)c1  49%
10. COc1cc2ncnc(Nc3ccc(O)c(Br)c3)c2cc1OC  52%
11. CC(=O)O/N=C1\C(=C2\C(=O)Nc3cc(Br)ccc32)Nc2ccccc21  67%
12. N#C/C(=C(\N)Sc1ccc(N)cc1)c1ccccc1C(F)(F)F  69%
13. O=C1c2ccccc2-[n+]2ccc3c([nH]c4ccccc43)c21  75%
14. O=C1NC(=O)/C(=C\c2ccc3nccnc3c2)S1  75%
15. CCC(=O)Nc1ccc2ncnc(Nc3cccc(Br)c3)c2c1  77%
16. CCOc1cc2ncnc(Nc3cccc(Br)c3)c2cc1OCC  78%
17. COc1ccc(CNc2nc(N(CCO)CCO)nc3c2ncn3C(C)C)cc1  78%
18. CNc1cc2c(Nc3cccc(Br)c3)ncnc2cn1  81%
19. O=C1NC(=O)c2cc(Nc3ccc(F)cc3)c(Nc3ccc(F)cc3)cc21  81%
20. Oc1n[nH]c2nnc(-c3c(-c4ccccc4)nn4ccccc34)cc12  82%
21. CN(C)c1ccc(/C=C2\C(=O)Nc3ccccc32)cc1  83%
22. CO[C@H]1C[C@@H]2CC[C@@H](C)[C@@](O)(O2)C(=O)C(=O)N2CCCC[C@H]2C(=O)O[C@H]([C@H](C)C[C@@H]2CC[C@@H](O)[C@H](OC)C2)CC(=O)[C@H](C)/C=C(\C)[C@@H](O)[C@@H](OC)C(=O)[C@H](C)C[C@H](C)/C=C/C=C/C=C/1C  85%
23. COc1ccc(S(=O)(=O)N(CCO)c2ccccc2CN(C)C/C=C/c2ccc(Cl)cc2)cc1  85%
24. Cn1cnc2cc3c(Nc4cccc(Br)c4)ncnc3cc21  86%
25. CC(C)n1cnc2c(NCc3ccccc3)nc(NCCCO)nc21  87%
26. O=C1NC(=O)c2c1c1c3ccccc3[nH]c1c1[nH]c3cc(Br)ccc3c21  88%
27. COc1ccc(OC)c2c(=S)c3ccccc3[nH]c12  90%
28. COc1cccc(-c2cc(=O)c3ccccc3o2)c1N  91%
29. O=c1c2ccccc2[nH]c(=S)n1CCN1CCC(=C(c2ccc(F)cc2)c2ccc(F)cc2)CC1  93%
30. O=C(Nc1cccc(Nc2nccc(Nc3cccc(C(F)(F)F)c3)n2)c1)C1CC1  97%
31. Oc1ccc(Nc2nc(-c3ccc(Cl)cc3)cs2)cc1  97%
32. O=c1cc(-c2cccc3c2Sc2ccccc2S3)oc(N2CCOCC2)c1  101%
33. O=C1NC(=O)/C(=C/c2ccc3c(c2)OC(F)(F)O3)S1  106%
34. CCN(CC)CCCCN1c2ccccc2Oc2ccc(Cl)cc21  109%
35. Cc1nc2cc3nc(-c4cccs4)cnc3cc2n1C  110%
